DT40 TDP1 no CPT: qHTS for Inhibitors of human tyrosyl-DNA phosphodiesterase 1 (TDP1): qHTS in cells in absence of CPT; DT40 Tdp1-/- hTDP1 cells, no CPT, ATP luminescence, 48 h; Potency, µM (highest dose often 46.2 µM), most hits filed as inhibitors; 420,000 tested, 15% active; AID 686978, 2013; also: nearly all actives have a fitted effect of over 55% in size
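Chicken DT40 Tdp1-/- cells complemented with human TDP1, screened without camptothecin (DMSO vehicle only), 400 cells/well. Compounds pin-transferred, cells incubated at 37 °C for at least 48 hr. Growth read as ATP-dependent luminescence (CellTiter-Glo, 30 min at RT).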
RORgamma inh: ROR gamma (mouse) transcription inhibition; Drosophila S2 Gal4-RORgamma UAS-luciferase reporter, 20 h; Potency, µM (series often up to 53.6 µM), most hits filed as inhibitors; P51450; 310,000 tested, 5.4% active; also: nearly all actives have a fitted effect of over 60% in size
Target sequence (P51450 whole entry, looked up, the tested form may be a part): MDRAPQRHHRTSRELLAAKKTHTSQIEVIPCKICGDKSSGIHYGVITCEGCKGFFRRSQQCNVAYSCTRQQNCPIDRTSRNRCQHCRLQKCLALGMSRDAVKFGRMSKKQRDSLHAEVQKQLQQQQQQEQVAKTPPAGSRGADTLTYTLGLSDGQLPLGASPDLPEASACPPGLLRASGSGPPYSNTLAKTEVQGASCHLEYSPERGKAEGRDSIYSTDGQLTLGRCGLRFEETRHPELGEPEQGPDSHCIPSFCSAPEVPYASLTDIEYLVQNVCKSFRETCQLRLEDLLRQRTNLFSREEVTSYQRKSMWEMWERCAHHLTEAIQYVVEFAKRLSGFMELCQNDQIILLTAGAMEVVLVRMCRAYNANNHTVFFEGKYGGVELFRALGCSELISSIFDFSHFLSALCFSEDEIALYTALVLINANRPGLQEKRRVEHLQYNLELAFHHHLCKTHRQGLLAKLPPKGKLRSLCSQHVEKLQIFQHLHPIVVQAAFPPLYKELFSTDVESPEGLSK
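In this cell-based reporter format, copper sulfate (700 uM final) drives Gal4–ROR gamma fusion expression from a metallothionein promoter in Drosophila Schneider cells; compounds preincubated 1 hr, reporter read after 20 hr at ambient temperature.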
Gal4-VP16 FLuc: counter-screen for ROR gamma inhibitors: Gal4-VP16 reporter; Drosophila S2 Gal4-VP16 UAS-luciferase, luminescence, 20 h; Potency, µM (series often up to 53.6 µM), hits mostly inhibitors; 310,000 tested, 3.5% active; AID 2546;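 also: Gal4-VP16 expression switched on by copper sulfate through the metallothionein promoter; nearly all actives have a fitted effect of over 50% in size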
IL1B secr inh: inhibitors of inflammasome signaling (IL-1 beta secretion); activity change, % at 57.5 µM; 360,000 tested, 4.7% active; THP-1 LPS/ATP IL-1B secretion, AlphaLISA, 16 h; hits give low values; in the data active = activity change below about -50%; inconclusive = mostly about -30% to -49%
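THP-1 cells pretreated 1 hr with compounds (up to 57.5 uM final), then stimulated with LPS (250 ng/mL final) plus ATP (1.25 mM final); secreted IL-1B measured by AlphaLISA after 16 hr, decreased signal indicating inhibition.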
LDHA block: LDHA (human) enzyme inhibition; purified LDHA, NADH/diaphorase-resazurin fluorescence; hits give low values; activity change, % (values are at about 110 or 230 µM); 480,000 tested, 0.15% active; in the data active = activity change below about -30%; inconclusive = mostly about -25% to -30%
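LDH5 2 nM; NADH 0.06 mM, pyruvate 0.2 mM; 200 mM Tris pH 7.4, EDTA, Tween-20; 5 min RT. Detection: diaphorase 0.133 mg/mL + resazurin 37 µM, fluorescence ex540/em590 at 0 and 20 min; normalized to enzyme-free and DMSO wells.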
TDP1 cell CPT: DT40-hTDP1 cell growth loss with CPT; chicken DT40 Tdp1-/-;hTDP1 cells + 20 nM CPT, ATP luminescence, 48 h; Potency, µM (doses to about 46.2 µM), actives largely listed as inhibitors; 420,000 tested, 12% active; AID 686979; also: nearly all actives have a fitted effect of over 55% in size
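Chicken DT40 Tdp1-/- cells stably complemented with human TDP1 were seeded at 400 cells/well in medium containing 20 nM camptothecin, exposed to pin-transferred compounds, and grown at 37 °C for at least 48 hr. Viability was read as ATP luminescence.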
Of the large screens only hits and unclear results are named; the others gave an inactive call. Compounds with a hit are over-represented: about 18% of the library has one in this group of screens. Unless noted, calls follow the shape of the dose curve; as a rule, active = well fitted curve in the direction sought with a large enough effect; inconclusive = small, poorly fitted or top-dose-only effect, or another doubt; inactive = no such curve, though single readings can be large; an effect the other way counts as inactive or inconclusive.

Nc1nc2ccc(Br)cc2s1	none (no result: RORgamma inh, Gal4-VP16 FLuc)
COc1cccc(/C=N/NC(=O)c2ccc(=O)n(C)c2)c1O	DT40 TDP1 no CPT 6.5µM, RORgamma inh 0.63µM, Gal4-VP16 FLuc 3.2µM, TDP1 cell CPT 5.8µM
CCN(CCO)c1nc2sc(C)c(C)c2c2nc(-c3ccccc3)nn12	none (no result: DT40 TDP1 no CPT, RORgamma inh, Gal4-VP16 FLuc, IL1B secr inh, TDP1 cell CPT)
Cc1oc(-c2ccc(F)cc2)nc1CN(Cc1ccccn1)CC1CCCO1 (stereo not given)	DT40 TDP1 no CPT 29.1µM, TDP1 cell CPT inconclusive
COc1ccc(NC(=O)C2(C)Cc3c(-c4ccc5c(c4)OCO5)ccnc3O2)cc1 (stereo not given)	DT40 TDP1 no CPT 2.9µM, TDP1 cell CPT 4.1µM (no result: RORgamma inh, Gal4-VP16 FLuc)
CC(C)(C)c1ccc(C(=O)Oc2ccc(/C=N/O)cc2)cc1	none (no result: DT40 TDP1 no CPT, RORgamma inh, Gal4-VP16 FLuc, IL1B secr inh, TDP1 cell CPT)
COc1ccc(CN2CCC[C@]3(N[C@H](c4ccccc4)[C@@H]4C(=O)N(Cc5ccccc5)C(=O)[C@@H]43)C2=O)cc1	DT40 TDP1 no CPT 18µM, TDP1 cell CPT inconclusive (no result: RORgamma inh, Gal4-VP16 FLuc)
CC1(C(=O)Nc2cccc(OC(F)(F)F)c2)Cc2c(-c3ccc4c(c3)OCO4)ccnc2O1 (stereo not given)	DT40 TDP1 no CPT inconclusive, TDP1 cell CPT 21µM (no result: RORgamma inh, Gal4-VP16 FLuc)
Cc1ccc2oc(-c3cc(NC(=O)Cc4ccccc4)ccc3Cl)nc2c1	DT40 TDP1 no CPT inconclusive, TDP1 cell CPT inconclusive (no result: RORgamma inh, Gal4-VP16 FLuc, IL1B secr inh)
CCOCC(=O)NC1CCc2cc(OC(=O)COCC)c(OC)c(OC)c2-c2ccc(SC)c(=O)cc21 (stereo not given)	DT40 TDP1 no CPT 0.15µM, TDP1 cell CPT 0.023µM (no result: RORgamma inh, Gal4-VP16 FLuc)
Cc1noc(C)c1-c1cc(N(C)C)ncn1	DT40 TDP1 no CPT 23µM, TDP1 cell CPT inconclusive (no result: IL1B secr inh, LDHA block)
O=C(CCC(=O)N1CCN(c2ccc(F)cc2)CC1)c1ccc(Cl)cc1	DT40 TDP1 no CPT inconclusive, TDP1 cell CPT inconclusive
N#C/C(=C\c1ccccc1Cl)C(=O)Nc1ccccn1	none
O=C(CSc1nnnn1C1CCCCC1)Nc1ccccc1F	none
CSC[C@H]1CN(CCc2ccccc2)C(=O)[C@@H]1CC(=O)Nc1ccc(Br)cc1	DT40 TDP1 no CPT inconclusive, TDP1 cell CPT inconclusive (no result: RORgamma inh, Gal4-VP16 FLuc)
CCn1c(SCC(=O)c2c[nH]c3ccccc23)nc2cc(S(=O)(=O)N3CCOCC3)ccc21	DT40 TDP1 no CPT 20.6µM, RORgamma inh inconclusive, TDP1 cell CPT 14.6µM
COc1ccc(CN2C(=O)C(O)(CC(=O)c3ccccc3OC)c3ccccc32)cc1OC (stereo not given)	none (no result: DT40 TDP1 no CPT, RORgamma inh, Gal4-VP16 FLuc, IL1B secr inh, TDP1 cell CPT)
Cc1nc2nc(SCC(=O)c3cccc([N+](=O)[O-])c3)[nH]c2cc1Br	DT40 TDP1 no CPT 18µM, RORgamma inh inconclusive, TDP1 cell CPT inconclusive
O=C(c1cc(COc2ccc3ncccc3c2)on1)N1CCCC1	DT40 TDP1 no CPT 6.51µM, RORgamma inh inconclusive, Gal4-VP16 FLuc 12.6µM, TDP1 cell CPT 7.31µM
CCOC(=O)c1cc2cc(Oc3ccccc3)ccc2[nH]1	none (no result: DT40 TDP1 no CPT, RORgamma inh, Gal4-VP16 FLuc, IL1B secr inh, TDP1 cell CPT)
CCc1nn(C(C)C(=O)NCCN2CCCCCC2)c(=O)c2cc3occc3n12 (stereo not given)	none
O=S(=O)(O)c1cc(O)c(N=Nc2ccc(O)cc2O)c2ccccc12	DT40 TDP1 no CPT inconclusive, TDP1 cell CPT inconclusive (no result: RORgamma inh, Gal4-VP16 FLuc)
O=S(=O)(Nc1cccc2cccnc12)c1cccc2ccccc12	none (no result: DT40 TDP1 no CPT, RORgamma inh, Gal4-VP16 FLuc, IL1B secr inh, TDP1 cell CPT)
CCCCOC(=O)c1ccc(NC(=O)c2nn(C)cc2Br)cc1	Gal4-VP16 FLuc 3.5µM, IL1B secr inh inconclusive
Cc1cccc(C(=O)/C=C\N(C)C)c1	none (no result: DT40 TDP1 no CPT, RORgamma inh, Gal4-VP16 FLuc, IL1B secr inh, TDP1 cell CPT)

Screening data (PubChem BioAssay)
